The campaign covered roughly 340,000 compounds. About 12,000 (3.5%) were called active. About 18% were inconclusive and are not listed. Calls follow the shape of the dose curve; as a rule, active = well fitted inhibition curve with a large enough effect; inconclusive = small, poorly fitted or top-dose-only effect, or another doubt; inactive = no such curve, though single readings can be large or run the other way. The full list was thinned out, with actives kept by preference.
experiment: qHTS Assay for Inhibitors of Hepatitis C Virus (HCV); conditions: Huh7.5.1 HCVcc-Cre infection, luciferase reporter, 44 h; series mostly up to 41.8 µM; activity change, negative = inhibition: at the top concentration
Method in brief: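 A cell-based infection assay in which seeded cells (1,000 per well) receive test compound after 4 h, are inoculated with HCVcc-Cre at approximately 0.5 moi, and are incubated 44 h before luminescence detection.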
% is scaled to controls: 0 for no effect and ±100 for the full control effect; potency is read from the fitted curve at half-maximal effect.

Structure (SMILES)	activity change, negative = inhibition	Potency
O=C(NCc1ccccc1)C1=C[C@@H](c2ccccc2)C[C@@H](OCCCCO)O1	6.06% (inactive)	–
CC(Oc1ccc(Br)cc1)C(=O)NC1CCCCCC1 (stereo not drawn)	-2.46% (inactive)	–
O=C(CC1SC(N2CCOCC2)=NC1=O)Nc1ccccc1F (stereo not drawn)	3.09% (inactive)	–
CSc1nccc(NC(=O)c2ccc(C(C)(C)C)cc2)n1	–	1.78 µM (active)
CC(O)C(NS(=O)(=O)c1ccc(Cl)cc1)C(=O)OCc1cc([N+](=O)[O-])cc2c1OCOC2 (stereo not drawn)	–	10 µM (active)
CCOC(=O)c1[nH]c2c(c1-c1ccccc1)C(=O)CC(c1ccc(Cl)cc1)C2 (stereo not drawn)	11.8% (inactive)	–
COc1cc2c(cc1CNC[C@H]1O[C@@H](n3cnc(C(N)=O)n3)[C@H](O)[C@@H]1O)OCO2	7.98% (inactive)	–
CCOc1ccc(C(CCc2ccccc2)NC(=O)c2ccc(OC)c(OC)c2)cc1OCC (stereo not drawn)	–	10 µM (active)
CCOC(=O)c1c(NC(=S)Nc2ccccc2C)sc2c1CCC2	-26.7% (inactive)	–
COc1cccc(CCNC(=O)COc2cccc3c2OC(C)(C)C3)c1	-22% (inactive)	–
CCOC(=O)N1CCN(C(=O)c2ccc3c(c2)N(Cc2ccc(C)cc2)CCS3)CC1	–	12.6 µM (active)
CC(=O)c1ccc(S(=O)(=O)N2CCN(C(=O)/C=C/c3ccc4ccccc4n3)CC2)cc1	-8.42% (inactive)	–
CCOC(=O)N1CCN(C(=O)COC(=O)c2cccc(S(C)(=O)=O)c2)CC1	-10.6% (inactive)	–
Cc1nn2c(NCCN(C)C)c3c(nc2c1-c1ccccc1)CCC3	–	12.6 µM (active)
Cc1nc2sc(C(=O)c3ccccc3)c(N)c2c2c1CCCC2	–	25.1 µM (active)
CC(=O)Nc1ccc(S(=O)(=O)N2CCN(S(=O)(=O)c3cccs3)CC2)cc1	8% (inactive)	–
COc1ccc(C(C(=O)NC2CCCCC2)N(C(=O)CCl)c2ccccc2Cl)cc1 (stereo not drawn)	–	2.82 µM (active)
CC1C(C)N(C(=O)CCl)c2ccccc2N1C(=O)CCl (stereo not drawn)	–	4.47 µM (active)
O=c1[nH]c2c(c(=O)n1-c1ccccc1)CCO2	25.9% (inactive)	–
CC(=O)c1sc(NC(=O)CCCOc2ccccc2C)nc1C	-14.9% (inactive)	–
COc1ccc(NS(=O)(=O)c2ccc(C)c(C(=O)NCC(c3cccs3)N3CCOCC3)c2)cc1 (stereo not drawn)	8.78% (inactive)	–
CC1(C)C/C(=N/Nc2ccc([N+](=O)[O-])cc2[N+](=O)[O-])C(C)(C)O1	-10.5% (inactive)	–
CC(OC(=O)CCCOc1ccccc1)C(=O)Nc1ccc(Cl)cn1 (stereo not drawn)	18.5% (inactive)	–

Structure (SMILES)	activity change, negative = inhibition	Potency
CC1(C)N=C(N)NC(Nc2ccc(Cl)cc2)=N1	8.79% (inactive)	–
COc1ccc(C(=O)Nc2ccc(NC(=O)C(C)C)nc2)cc1	-18.4% (inactive)	–
COc1cc(/C=C2\CCCc3c2nc2ccccc2c3C(=O)O)cc(Cl)c1O	8.48% (inactive)	–
Cc1csc(=O)n1CC(=O)OCC(=O)N(CC(C)C)c1c(N)n(Cc2ccccc2)c(=O)[nH]c1=O	0.0195% (inactive)	–
COc1cccc2sc(N(CCCN(C)C)C(=O)CCS(=O)(=O)c3ccccc3)nc12	17.2% (inactive)	–
COc1ccc(S(=O)(=O)N(CC(=O)N/N=C/c2ccccc2C(=O)O)c2ccccc2OC)cc1	19.8% (inactive)	–
Cc1ccc(CNC(=O)COC(=O)C2CCC2)cc1	15.2% (inactive)	–
Cc1cc(C(=O)COc2ccccc2Cl)c(C)n1C1CC1	-11.2% (inactive)	–
Cc1cc(C(=O)OCC(=O)Nc2c(F)cccc2F)c(C)n1C1CC1	13.6% (inactive)	–
CC(=O)Nc1ccc(C(=O)Nc2cc(S(=O)(=O)N3CCOCC3)ccc2N2CCOCC2)cc1	-10.7% (inactive)	–
COc1ccccc1NS(=O)(=O)c1ccc(C)c(C(=O)NNC(=O)c2csc(N3CCOCC3)n2)c1	-6.37% (inactive)	–
O=C(CSc1nc2ccccc2c(=O)n1CCCO)N1CCc2ccccc21	-6.38% (inactive)	–
Cc1cccc(NC(=O)c2ccccc2NC(=O)C(C)(C)C)n1	14.2% (inactive)	–
O=C(O)c1ccc([N+](=O)[O-])cc1Sc1ccsc1	2.61% (inactive)	–
COc1ccc(OC)c(S(=O)(=O)Nc2c(C)nn(C)c2C)c1	1.56% (inactive)	–
CCC(C)(C)n1nnnc1C(c1cccs1)N1CCN(Cc2ccccc2)CC1 (stereo not drawn)	-14.5% (inactive)	–
O=C(COC(=O)c1ccco1)Nc1ccc(Cl)cn1	7.08% (inactive)	–
COc1ccc(S(=O)(=O)N2CCN(CC(=O)NCC3(N4CCOCC4)CCCCC3)CC2)cc1	17.9% (inactive)	–
COc1ccc(C(=O)NCC(=O)N/N=C/c2cccnc2)cc1	17.2% (inactive)	–
Cc1ccnc(SCC(=O)Nc2cccc(S(=O)(=O)N3CCOCC3)c2)n1	2.31% (inactive)	–
CCOC(=O)c1ccc(NC(=O)CCn2c(=O)oc3ccccc32)cc1	24.3% (inactive)	–
CN(c1ccccc1)S(=O)(=O)c1cccc(NC(=O)Cc2c(F)cccc2Cl)c1	–	8.91 µM (active)
CN(C)C(CNC(=O)Cc1ccc([N+](=O)[O-])cc1)c1ccccc1 (stereo not drawn)	-24.7% (inactive)	–

Structure (SMILES)	activity change, negative = inhibition	Potency
COc1cc(/C=C/C(=O)Nc2ccc(OC)c(S(=O)(=O)N3CCOCC3)c2)ccc1OCC#N	–	7.08 µM (active)
O=C(O)C(CCc1ccccn1)c1ccccc1 (stereo not drawn)	2.66% (inactive)	–
Cn1c(-c2ccc(F)cc2)cc2onc(-c3ccccc3Cl)c2c1=O	15.1% (inactive)	–
O=C(OCC(=O)N1CCCCC1)c1ccc(OC(F)(F)F)cc1	-0.311% (inactive)	–
CCOc1ccccc1NC(=S)C(=C([O-])c1ccc2c(c1)OCCO2)[n+]1ccc(CC)cc1	6.44% (inactive)	–
CCOc1ccc2nc(N(CCCN(C)C)C(=O)c3ccc(C(=O)c4ccccc4)cc3)sc2c1	-29.8% (inactive)	–
COc1ccc(CCN2C(=O)C(C)=C(C)C2=O)cc1OC	-11% (inactive)	–
CCOC(=O)CNC(=O)N1c2ccccc2Sc2ccccc21	-3% (inactive)	–
CC1CC(=NNC(=O)C2COc3ccccc3O2)CC(C)(C)C1 (stereo not drawn)	-16.6% (inactive)	–
CC(=O)N1c2ccc(S(=O)(=O)N3CCCC(C(=O)Nc4ccc(C)cc4C)C3)cc2CC1C (stereo not drawn)	-8.23% (inactive)	–
Cc1ccc(-c2nc3c(cnn3-c3ccccc3)c(=O)o2)cc1	18.5% (inactive)	–
CC(NC(=O)c1ccccc1)C(=O)Nc1ccccc1 (stereo not drawn)	22.1% (inactive)	–
CCOc1cc(N2CCOCC2)c(OCC)cc1NC(=O)C1=NN(c2cccc(C)c2)C(=O)CC1	-28.7% (inactive)	–
O=C(N/N=C/c1cc(Br)c(O)c([N+](=O)[O-])c1)C(O)(c1ccccc1)c1ccccc1	1.49% (inactive)	–
O=C(Nc1ccccc1-c1nnn(CC(=O)N2CCN(c3ccccc3)CC2)n1)c1cccs1	–	12.6 µM (active)
O=C(N/N=C/c1c(Cl)[nH]c2ccccc12)c1sc2ccccc2c1Cl	–	10 µM (active)
O=C(CN1CCOCC1)Nc1cccc([N+](=O)[O-])c1	7.8% (inactive)	–
CC(C)(C)c1ccc(SCCc2ccncc2)cc1	–	8.91 µM (active)
O=C(NCc1ccccc1)c1cccc(NC(=O)C2CCCCC2)c1	-17.2% [at 8.37 µM] (inactive)	–
CO[C@@H]1[C@@H](OC(N)=O)[C@@H](O)C(Oc2ccc3c(O)c(NC(=O)c4ccc(O)c(CC=C(C)C)c4)c(=O)oc3c2C)OC1(C)C (stereo partly drawn)	-10.4% (inactive)	–
COc1ccc(CCNc2ncnc3c2nnn3Cc2ccccc2)cc1	-8.73% (inactive)	–
CCc1ccc(C(=O)C(C)OC(=O)CN2C(=O)NC3(CCCC3)C2=O)cc1 (stereo not drawn)	11.3% (inactive)	–
